MEP2 TOR yeast: yeast TOR pathway MEP2-GFP modulation. AID 2016. 330,000 tested, 0.51% active. S. cerevisiae MEP2-GFP strain, flow cytometry GFP, 3 h; 100% = DMSO control level. GFP response vs DMSO, % at 10 µM;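 active means GFP response versus DMSO above a set limit, roughly screen mean plus 3 SD, cut at about 180% in these data; inconclusive means fewer than 70 cells counted for a yeast strain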;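 further: median GFP fluorescence of the barcode-gated MEP2-GFP cells per well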
RPL19A-GFP yeast: alters RPL19A-GFP fluorescence in TOR pathway yeast screen | 330,000 tested, 0.3% active | AID 2025 | percent response vs DMSO, % at 10 µM | S. cerevisiae RPL19A-GFP strain, flow cytometry, 3 h; stronger effect = lower value;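 active means percent response vs DMSO below 50%; inconclusive means fewer than 70 events counted for the yeast strain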;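 further: median channel GFP fluorescence of the barcoded RPL19A-GFP strain; ratio of sample median GFP to plate DMSO average so 100% = DMSO; lower means less RPL19A-GFP as with rapamycin TOR inhibition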
CIT2 TOR yeast: alters CIT2-GFP fluorescence in TOR pathway yeast screen. S. cerevisiae CIT2-GFP strain, flow cytometry, 3 h; 100 means same as DMSO wells. GFP response vs DMSO, % at 10 µM. 320,000 tested, 0.065% active;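 active means GFP response relative to DMSO above a set limit, near the screen mean plus 3 SD, cut at about 150% in these data; inconclusive means Fewer than 70 cells measured for a yeast strain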;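 further: ratio of well median GFP fluorescence to mean of DMSO wells on the plate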
LAP4 TOR yeast: alters LAP4-GFP fluorescence in TOR pathway yeast screen. 320,000 tested, 0.34% active. GFP response vs DMSO, % at 10 µM. S. cerevisiae LAP4-GFP multiplex, flow cytometry GFP, 3 h; median GFP as percent of DMSO wells;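 active means GFP response vs DMSO above a set limit, about the screen mean plus 3 SD, cut at about 150% in these data; inconclusive means under 70 cell events counted for the yeast strain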
AGP1 TOR yeast: yeast TOR pathway AGP1-GFP modulation; S. cerevisiae AGP1-GFP multiplex flow cytometry, 3 h; GFP as percent of DMSO wells; GFP response vs DMSO, % at 10 µM; 320,000 tested, 0.02% active; AID 2066;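 active means GFP response relative to DMSO above a set limit, near screen average plus 3 SD, cut at about 150% in these data; inconclusive means fewer than 70 cells counted for the yeast strain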;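 further: median GFP channel fluorescence of the gated AGP1 strain per well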
JMJD2C inh: blocks human GASC-1 demethylase activity; GST-JMJD2C(1-420) H3K9me3 demethylation, DELFIA europium; inhibition, % at 2.35 µM; 330,000 tested, 0.069% active; Q9H3R0;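 active means more than half of a compound's replicate wells show inhibition beyond 50%, single wells judged on their own value; inconclusive means some, but no more than half, of replicates pass 50% inhibition; inactive means no replicate passes 50% inhibition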;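 further: signal counts dimethyl H3K9 product captured on neutravidin plate; 0% = median of DMSO wells and 100% = 0.3 times that DMSO median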
Target sequence (Q9H3R0 1-420 limits assumed): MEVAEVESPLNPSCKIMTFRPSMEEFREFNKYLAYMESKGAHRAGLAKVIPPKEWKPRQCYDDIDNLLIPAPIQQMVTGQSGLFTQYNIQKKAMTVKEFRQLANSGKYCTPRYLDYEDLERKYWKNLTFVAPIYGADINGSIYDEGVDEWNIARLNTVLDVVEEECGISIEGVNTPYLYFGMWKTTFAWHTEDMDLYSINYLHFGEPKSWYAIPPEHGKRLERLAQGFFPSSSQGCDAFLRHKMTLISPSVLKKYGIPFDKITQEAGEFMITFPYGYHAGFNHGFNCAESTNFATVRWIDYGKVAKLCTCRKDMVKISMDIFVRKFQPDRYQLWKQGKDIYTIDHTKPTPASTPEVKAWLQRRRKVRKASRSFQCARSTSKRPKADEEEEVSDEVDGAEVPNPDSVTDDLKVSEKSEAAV
LAP4 cherry2: reconfirmed LAP4-GFP TOR pathway modulator in yeast. 590 tested, 20% active. S. cerevisiae LAP4-GFP strain, flow cytometry GFP, 3 h. shares compounds with LAP4 TOR yeast. GFP response vs DMSO, % at 10 µM;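 active means GFP signal as percent of the solvent control above about 150%, meaning raised reporter expression, limit read from the data; inconclusive means fewer than 70 cells counted in the well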;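 further: ratio of well median GFP fluorescence to plate DMSO mean so 100% = DMSO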
MEP2 cherry2: yeast MEP2-GFP modulation, second cherry pick | shares compounds with LAP4 TOR yeast | S. cerevisiae MEP2-GFP strain, flow cytometry GFP, 3 h | GFP response vs DMSO, % at 10 µM | 590 tested, 10% active;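 active means GFP signal above 150% of the solvent control wells, that is a rise of more than half; inconclusive means fewer than 70 yeast cells counted in the well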;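 further: median channel GFP fluorescence of all gated yeast cells per well; ratio of median GFP to plate DMSO average so 100% = DMSO level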
RPL19A-GFP pick2: reconfirmed modulator of RPL19A-GFP TOR reporter in yeast; shares compounds with LAP4 TOR yeast; S. cerevisiae RPL19A-GFP strain, flow cytometry GFP, 3 h; stronger effect = lower value; 100% means same as DMSO wells; GFP response vs DMSO, % at 10 µM; 590 tested, 3% active; AID 2623;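 active means under 65% GFP response relative to DMSO; inconclusive means yeast strain with under 70 measured events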;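 further: median GFP channel fluorescence per well over the all cells gate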
CIT2 GFP CP2: reconfirmed modulator of CIT2-GFP TOR reporter in yeast. shares compounds with LAP4 TOR yeast. S. cerevisiae CIT2-GFP strain, flow cytometry GFP, 3 h; DMSO control wells read 100%. GFP response vs DMSO, % at 10 µM. 590 tested, 8% active;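 active means GFP response vs DMSO above about 150%, limit read from the data; inconclusive means fewer than 70 events counted for a yeast strain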;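 further: median green fluorescence per well over all gated yeast cells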
AGP1-GFP pick2: second confirmation of modulators of TOR reporter AGP1-GFP in yeast; shares compounds with LAP4 TOR yeast; percent response vs DMSO, % at 10 µM; 590 tested, under 10 active; AID 2643; S. cerevisiae AGP1-GFP strain, flow cytometry GFP, 3 h;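 active means over 150 percent of DMSO response; inconclusive means yeast strain measured with under 70 events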;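 further: median GFP channel fluorescence over all cells without mother daughter split; sample median GFP divided by mean DMSO control so 100% equals DMSO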
Yeast autofluor: compound is autofluorescent in yeast s288c cells; S. cerevisiae s288c, 520 nm autofluorescence, flow cytometry, 3 h; stronger effect = higher value; zero means same as solvent-only cells; fluorescence change (kMESF span) at 33 µM; 610 tested, under 10 active; shares compounds with LAP4 TOR yeast;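 active means fluorescence span over the dose series, or activity score, above about 33, limit read from the data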
Yeast autofl DR: TOR screen hit shows autofluorescence in yeast s288c | AID 488829 | fluorescence change (span) at 33 µM | S. cerevisiae s288c parental, compound autofluorescence, flow cytometry, 3 h | 110 tested, under 10 active | shares compounds with LAP4 TOR yeast;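 active means fluorescence change span, or the activity score built from it, above 25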
TORC1 bypass: compounds blocking wildtype yeast growth but not TORC1 bypass cells; shares compounds with LAP4 TOR yeast; S. cerevisiae BY4741 spot growth rating, 48-72 h; stronger effect = lower value; growth rating (0-3) at 30 µM; 120 tested, under 10 active;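 active means growth rating at most 1 for wild type yeast while the TORC1 bypass strain still grows fully, rated 3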
Starred values were filed as active, the others as inactive; ? = inconclusive; . = no result shown. Sampled rows, rich in hits. Any-hit rate of the full collection: about 0.97%.

SMILES	MEP2 TOR yeast	RPL19A-GFP yeast	CIT2 TOR yeast	LAP4 TOR yeast	AGP1 TOR yeast	JMJD2C inh	LAP4 cherry2	MEP2 cherry2	RPL19A-GFP pick2	CIT2 GFP CP2	AGP1-GFP pick2	Yeast autofluor	others
Cc1ccc(C(CC(=O)O)NC(=O)c2ccc(S(=O)(=O)N3CC(C)OC(C)C3)cc2)cc1 (centres undefined)	195.9*	100.4	109.5	113.8	97.1	10.0	98.2	99.6	99.1	96.0	98.6	0
O=[N+]([O-])c1ccccc1Oc1cnc2ccccc2n1	96.2	97.5	87.3	100.9	96.2	5.3	.	.	.	.	.	.
O=C(/C=C/c1ccnc2ccccc12)c1cccs1	100.3	98.9	79.7	172.4*	112.4	7.4	.	.	.	.	.	0
Cc1nn(C(C)C(=O)c2cccc(Cl)c2)c(C)c1[N+](=O)[O-] (centres undefined)	113.5	104.2	105.2	104.0	98.0	-3.0	.	.	.	.	.	.
COc1ccc(/C=C2\N=C(C)OC2=O)cc1[N+](=O)[O-]	88.8	98.2	90.7	161.4*	87.0	0.6	134.6	109.8	102.3	100.7	99.3	.
CSC1=NS(=O)(=O)c2c(C)nn(C)c2S1	92.0	85.2	68.2	153.7*	94.3	-10.6	.	.	.	.	.	0	Yeast autofl DR=0;TORC1 bypass=3
Clc1ccc(SCCn2cncn2)cc1	99.4	102.3	106.9	99.4	102.8	-1.9	.	.	.	.	.	.
COCCCn1c(=O)c2sccc2n(Cc2ccc(C)cc2)c1=O	105.2	103.1	97.0	100.7	87.2	-12.2	.	.	.	.	.	.
N/C(=N\OC(=O)c1ccc(Cl)cc1Cl)c1ccccc1	118.0	92.8	121.1	256.6*	70.8	10.1	.	.	.	.	.	1.7
CC(C)(C)c1nc(SCC(=O)NNC(=O)c2ccccc2)c2ccccc2n1	94.9	94.1	96.4	98.6	99.1	-8.1	.	.	.	.	.	.
O=C(NC(=S)Nc1ccc2oc(=O)ccc2c1)c1cccc(Cl)c1	139.2	54.9	105.6	86.8	23.1	4.7	97.1	103.2	102.3	100.7	101.6	0.2
Cc1cc([N+](=O)[O-])ccc1NC(=O)Nc1ccc(F)cc1F	109.1	59.1	70.5	170.6*	52.0	-8.2	101.0	101.5	96.2	99.5	96.7	.
c1ccc(-c2cn3c(n2)SCC3)cc1	89.5	85.2	86.5	89.7	85.3	-7.4	.	.	.	.	.	.
CCOC(=O)c1c(CSCc2ccccc2)oc2ccc(O)c(CN(C)C)c12	155.5	55.1	90.3	95.5	87.7	-12.9	98.2	99.6	99.7	112.6	97.8	.
Cc1ccc(/C=C2\SC(=S)N(Cc3ccccc3)C2=O)o1	106.7	97.4	95.2	156.0*	86.3	.	151.9*	123.1	106.1	119.9	99.4	1.31
COc1ccc(NC(=O)N(C)C[C@H]2Oc3ccc(NC(=O)Cn4cnnn4)cc3C(=O)N([C@H](C)CO)C[C@@H]2C)cc1	.	.	.	.	.	10.0	.	.	.	.	.	.
O=C(c1ccccn1)c1conc1C(=O)c1ccc(Br)cc1	281.4*	112.3	192.0*	331.4*	102.5	11.9	.	.	.	.	.	2.42
Cc1ccc2nc3c(cc(C(=O)NCC4CCCO4)c(=N)n3C3CCCC3)c(=O)n2c1 (centres undefined)	104.1	50.8	94.0	88.4	88.9	-4.9	105.2	110.0	97.8	104.3	102.0	.
O=C(NCC(=O)N1CCC(N2CCCCC2)CC1)C1CCCCC1	230.1*	26.2*	103.3	99.1	27.1	-1.8	98.1	104.8	98.3	102.9	105.7	.
Cc1cccc(NC(=O)CSCC(=O)N(C)Cc2c(F)cccc2Cl)c1	102.6	101.5	97.3	101.3	103.6	8.2	.	.	.	.	.	.
CNC(=O)C(=O)NCC1CCCN1S(=O)(=O)c1cccs1 (centres undefined)	105.8	105.3	108.6	107.1	114.2	113.8	.	.	.	.	.	.
O=C(COC(=O)CNS(=O)(=O)c1ccc(Br)cc1Cl)NC1CCCC1	78.0	87.9	85.8	86.6	96.2	35.5	.	.	.	.	.	.
N=c1c(C(=O)NCC2CCCO2)cc2c(=O)n3ccccc3nc2n1C1CCCC1 (centres undefined)	?	?	?	?	?	27.1	.	.	.	.	.	.
Cc1[nH]n(-c2ncc(-c3ccccc3)s2)c(=O)c1C(c1ccc(Cl)cc1)C(C#N)C#N (centres undefined)	86.1	90.2	88.3	154.9*	93.4	16.5	.	.	.	.	.	0
COc1ccc(NC(=O)CN(C)C(=O)C2(c3ccccc3)CCCC2)cc1	99.2	81.7	82.9	152.2*	112.1	0.2	99.2	97.8	98.2	108.5	99.5	.
SMILES	MEP2 TOR yeast	RPL19A-GFP yeast	CIT2 TOR yeast	LAP4 TOR yeast	AGP1 TOR yeast	JMJD2C inh	LAP4 cherry2	MEP2 cherry2	RPL19A-GFP pick2	CIT2 GFP CP2	AGP1-GFP pick2	Yeast autofluor	others
Cc1csc(NC(=O)CSc2nncn2C)n1	103.5	103.0	100.0	100.3	100.7	-9.4	.	.	.	.	.	.
CCOC(=O)c1c(C)[nH]c(C)c1C(=O)COC(=O)/C=C/c1cccc(C(F)(F)F)c1	99.0	96.8	92.8	94.6	86.3	-9.3	.	.	.	.	.	.
Cc1ccc2[nH]c(C)c(/C=C/c3cc[n+](C)cc3)c2c1	344.1*	124.2	223.5*	208.6*	110.0	-2.7	.	.	.	.	.	16.5
Cc1ccc(C(=O)N2CCN(c3ccc(N4CCOCC4)nn3)CC2)cc1	101.0	98.0	98.9	114.3	108.9	-2.2	.	.	.	.	.	.
CCc1nc2ccccc2c2nc3ccccc3n12	101.6	102.4	95.6	103.4	97.1	10.5	.	.	.	.	.	.
CCOc1ccc(NC(=O)CC2C(=O)N(c3ccc(OC)c(Cl)c3)C(=S)N2C2CC2)cc1 (centres undefined)	101.3	103.7	96.0	94.0	99.1	5.5	.	.	.	.	.	.

Source: PubChem BioAssay (several laboratories)
